HCMV antiviral = inhibitors of human cytomegalovirus; 410,000 compounds, 4.5% hits; activity change, negative = inhibition, % at 57.5 µM; HFF cells, HCMV-luciferase reporter, 72 h; active compounds read low; AID 1259415; in the data active = activity change below about -60%; inconclusive = no clear call, values can overlap the other calls; inactive = above about -39%; note: % is set by controls: 0 for no effect and ±100 for the full control effect
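Two compound doses tested in HFFs infected with HCMV-luciferase, MOI 1 PFU/cell, 72 h at 37C. Lysate luminescence read with OneGlo; data normalized against buffer-only and 10uM Salinomycin inhibitor controls.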
FMDV inh = antivirals against foot and mouth disease virus. AID 1159524. Potency, µM (doses to about 57.9 µM), for the others: top-dose activity change, negative = inhibition, hits mostly inhibitors. FMDV antiviral cell-based qHTS. 410,000 compounds, 1.2% hits; calls by dose curve; tested in HEK293T cells; note: read-out not given here; potency is the fitted concentration of half-maximal effect; % is set by controls: 0 for no effect and ±100 for the full control effect; nearly all actives have a fitted effect of over 45% in size
MARV entry inh = inhibitors of Marburg virus binding or cell entry | 300,000 compounds, 1.8% hits | Potency, µM (top dose mostly 37.8 µM), for inactives: at the top dose activity change, negative = inhibition, usual class: inhibitors | Marburg virus pseudotyped entry inhibition, cell reporter; calls by dose curve; tested in HEK293 cells; note: potency is the fitted concentration of half-maximal effect; % is set by controls: 0 for no effect and ±100 for the full control effect
SARS PLP yeast = SARS-CoV PLP inhibition in yeast | 330,000 compounds, 0.19% hits | Potency, µM (highest dose often 32.9 µM), inactives show at the highest dose activity, positive = growth rescue, most hits filed as activators | S. cerevisiae expressing SARS-CoV PLpro, growth rescue | AID 485353; calls by dose curve; note: potency is the fitted concentration of half-maximal effect; 0% is about no effect; nearly all actives have a fitted effect of over 55% in size
HCV inhibitor = inhibitors of hepatitis C virus infection | Huh7.5.1 HCVcc-Cre infection, luciferase reporter, 44 h | Potency, µM (titrated, usually from 41.8 µM), inactives show at the highest dose activity change, negative = inhibition, actives largely listed as inhibitors | 340,000 compounds, 3.4% hits | AID 651820; active = well fitted inhibition curve with a large enough effect; inconclusive = small, poorly fitted or top-dose-only effect, or another doubt; inactive = no such curve, though single readings can be large or run the other way; note: potency is the fitted concentration of half-maximal effect; % is set by controls: 0 for no effect and ±100 for the full control effect
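A cell-based infection assay in which seeded cells (1,000 per well) receive test compound after 4 h, are inoculated with HCVcc-Cre at approximately 0.5 moi, and are incubated 44 h before luminescence detection.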
LASV entry inh = Lassa virus entry inhibition | Lassa virus pseudotype entry inhibition, cell reporter | Potency, µM (highest dose often 37.9 µM), for inactives: at the top dose activity change, negative = inhibition, most hits filed as inhibitors | 300,000 compounds, 1.2% hits; calls by dose curve; tested in HEK293 cells; note: potency is the fitted concentration of half-maximal effect; % is set by controls: 0 for no effect and ±100 for the full control effect; nearly all actives have a fitted effect of over 50% in size
* marks the source's active call; other numbers are inactive results; ? = inconclusive; · = no result shown; ! = a repeat was not active; [ ] = remark or other dose. This is a sample that favours compounds with a hit; in the whole collection about 8% have one here.

SMILES | HCMV antiviral | FMDV inh | MARV entry inh | SARS PLP yeast | HCV inhibitor | LASV entry inh
CC(C)(C)C(=O)C(Oc1ccc(Cl)cc1)n1ccnc1 (stereo not given) | -18 | · | · | · | · | ·
CC(C)C(=O)Nc1nnc(SCC(=O)NCc2cccs2)s1 | -92* | -5% | ? | 3% | 9% | 0%
O=[N+]([O-])c1cccnc1N1CCC(c2cc(-c3cccc(C(F)(F)F)c3)n[nH]2)CC1 | -30 | -6% | ? | -30% | ? | ?
Cc1cccc(N2CCN(C(=O)C3CCCN(S(=O)(=O)c4cccc5nsnc45)C3)CC2)c1C (stereo not given) | 13 | 0% | 5%[46.1 µM] | · | · | 18%[46.1 µM]
CC(CC1=C2C=CC=CC2N=C1)NC(N)=O (stereo not given) | · | · | 5%[46.1 µM] | · | · | ·
OC(CN1CCN(c2ccccn2)CC1)Cn1c2ccc(Cl)cc2c2cc(Cl)ccc21 (stereo not given) | 5 | -15% | ? | -18% | -5% | -19%
COc1ccc(C(=O)Nc2oc(-c3ccccc3)c(-c3ccccc3)c2C#N)cc1OC | 12 | · | -1% | 1% | 11µM* | -23%
COCCn1c(C)cc(/C=C2/SC(=O)N(C(C)C(=O)OC)C2=O)c1C (stereo not given) | -23 | 2% | · | 0% | -4% | ·
Cc1cccc(Cn2ccn(Cc3ccc(Cl)cc3)c(=O)c2=O)c1 | -62* | -2% | · | · | · | 0%[46.1 µM]
COc1ccc(-c2cc(C)no2)cc1S(=O)(=O)Nc1c(C)cc(C)cc1C | 0 | 16% | · | · | · | ?
COc1ccc2[nH]c(C(=O)N/N=C/c3ccccc3OC)cc2c1 | -3 | -5% | · | -1% | -10% | ·
Cc1ccc(/C=C/C(=O)N2CCC(c3nc4ccccc4o3)CC2)cc1 | 26 | 11% | -1%[46.1 µM] | · | · | 7%[46.1 µM]
Cc1c(C(=O)Nc2ccc(F)c(F)c2)oc2ccc(S(=O)(=O)N3CCC4(CC3)OCCO4)cc12 | 1 | -23% | · | · | · | 11%[46.1 µM]
CCCCN(CC)C(=O)c1nn(C)c2c1CSc1ccccc1-2 | -6 | 1% | 3%[46.1 µM] | · | · | 7%[46.1 µM]
COc1ccc(CN2CCc3nnc(CCc4ccccc4)n3CC2)c(OC)c1C | · | -10% | · | · | · | ·
CCCS(=O)(=O)N1CCN=C1SCc1ccc(F)cc1 | 0 | 0% | · | 1% | 8% | ·
CC(/C=N/NC(=O)c1cc(-c2ccc(Cl)cc2)nc2ccccc12)=C\c1ccco1 | -83* | -5% | ? | 12%[6.58 µM] | ? | ?
COc1cccc(CNC(=O)c2c(C)oc3nc(C)nc(N4CCOCC4)c23)c1 | -13 | -8% | · | · | · | -4%[46.1 µM]
COc1ccc(N2CCN(C(=O)Cn3nc(Cc4cccnc4)c4ccccc4c3=O)CC2)cc1 | ? | -24% | -7%[46.1 µM] | · | · | 10%[46.1 µM]
Cc1nc(N)sc1-c1csc(Nc2ccc(Cl)cn2)n1 | -18 | 15% | ? | 21% | 8.9µM* | -9%
Cc1c(-c2ccccn2)c(=O)[nH]n1-c1ccc(F)cc1 | 14 | -34% | 8.9µM* | 0% | 6% | -27%[46.1 µM]
CC1(C)CC(C(=O)N2CCOc3ccc(CN4CCN(Cc5ccccn5)CC4)cc3C2)CCO1 (stereo not given) | · | -9% | · | · | · | ·
O=C(NCCCN1CCN(c2ccccc2F)CC1)c1sc2ncccc2c1-n1cccc1 | -19 | -11% | · | · | · | -10%[46.1 µM]
COCCNC(=O)c1c(NC(=O)Cc2coc3cc(C)ccc23)sc2c1CCCC2 | -10 | 21% | 3%[46.1 µM] | · | · | -9%[46.1 µM]
CCN1CC2=C(OC(N)=C(C#N)C2c2cccs2)/C(=C\c2cccs2)C1 (stereo not given) | -30 | · | ? | 11% | 14µM* | -45%
SMILES | HCMV antiviral | FMDV inh | MARV entry inh | SARS PLP yeast | HCV inhibitor | LASV entry inh
CCOc1ccccc1NS(=O)(=O)c1c(-c2ccc(C)cc2)csc1C(=O)OC | 13 | -12% | · | · | · | ?
COc1cccc(NC(=O)c2nc(S(C)(=O)=O)ncc2Cl)c1 | -103* | 22µM* | ? | -3% | ? | ?
CCOc1ccc(CN2CCN(CC3=Cc4cccc(OC)c4OC3)CC2CCO)cc1 (stereo not given) | -34 | ? | · | 0% | 10µM* | ·
CC1=CC(C)(C)Nc2ccc(OC(=O)c3cccnc3)cc21 | -92* | 28µM* | ? | -18% | ? | ?
CCC(C)NC(=O)C1CCN(C(=O)c2cc3sccc3n2Cc2ccc(Cl)cc2)CC1 (stereo not given) | · | 14µM* | ? | · | · | ·
CCOC(=O)C(=CNc1ccc(-c2ccco2)c(Cl)c1)C(=O)OCC | ? | -22% | · | -1% | ? | ·
OCCNCCSc1ccc(Cl)cc1 | 16 | 6% | · | 0% | 0% | ·
C/C(=N\N1C(=O)c2ccccc2NC1c1ccccc1)c1ccccc1O (stereo not given) | -92* | 15% | · | 0% | ? | ·
CCOC(=O)c1c(C)[nH]c(C(=O)N/N=C/c2ccc(Br)cc2)c1C | -77* | -19% | 2.8µM* | 2% | ? | ?
CN1CCN(CC(=O)N2CCn3c4c(c5cc(C6CCCCC6)ccc53)CCCC42)CC1 (stereo not given) | · | ? | ? | -15% | 7.9µM* | ?
COc1ccc(/C=C/C(=O)Nc2ccc(C(C)=O)cc2)cc1S(=O)(=O)N1CCOCC1 | 6 | -14% | · | · | · | ·
CCc1ccc(N(CC(=O)Nc2ccc(NC(C)=O)cc2)S(=O)(=O)c2ccccc2)cc1 | -61* | -1% | -20% | -1% | -21% | ?
COc1ccc2c3c(n(C)c2c1)[C@@H](CO)N(S(=O)(=O)c1ccccc1)CC31CCN(C)CC1 | 81 | · | · | · | · | ·
O=C(NCc1ccccc1)c1cccc(COc2ccc3c(c2)CCC3)c1 | 148 | -10% | ? | -7% | -9% | ?
CCC(=O)Nc1nc2ccccc2n1CCN1CCOCC1 | -21 | -5% | -2% | 6% | 3% | ?
c1ccc(-c2cnnc3ccccc23)cc1 | -3 | -26% | · | 2% | 11µM* | ·
COC(=O)c1c(-c2cccs2)csc1NC(=O)COc1ccc(C(C)C)cc1 | -34 | -28% | 9%[46.1 µM] | · | · | 4%[46.1 µM]
O=C(Nc1ccc(Cl)cc1)Nc1nnc(-c2ccncc2)s1 | -67* | ? | ? | 11% | ? | 4µM*
CCNc1nc(CN2CCCCC2)nc2scc(-c3ccccc3)c12 | -95* | ? | 4.5µM* | 23% | 10µM* | ?
CC(=O)N1c2c(cc(Br)cc2S(=O)(=O)NCc2ccc(C)cc2)CC1C (stereo not given) | -66* | 4% | -16%[46.1 µM] | -2% | -8% | ·
Cn1nnnc1Sc1ncnc2scc(-c3ccc(Br)cc3)c12 | -98* | 18µM* | · | 4% | · | ·
CC(C)C(=O)N1CCN(c2ccc(NC(=O)COc3ccccc3[N+](=O)[O-])cc2)CC1 | ? | 16µM* | ? | -1% | ? | ?
O=C(O)c1cccc(COc2ccc3c(c2)CCC3)c1 | 0 | 2.8µM* | ? | -6% | 18% | 0.37µM*
Cc1c(C(=O)Nc2ccccc2)sc2nc(-c3ccccc3)cn12 | 1 | -13% | -1% | -1% | 8.9µM* | 3%
N#C/C(=C\c1ccc(N2CCOCC2)o1)c1ccccc1 | 52 | · | ? | -5% | 11µM* | ?
Cc1ccc2c(c1)nc(SCC(O)c1ccc(Br)cc1)n2C (stereo not given) | ? | -9% | 3%[46.1 µM] | · | · | -12%[46.1 µM]

Screening data as filed in PubChem.
